From PubChem BioAssay
Unmarked numbers belong to inactive results. For some assays here: Results with a measured potency or affinity are listed apart. Calls of active or inactive are those of the source. Unless noted, the rule behind the calls is not given here.

Experiments:
[1] = antimalarial activity against Dd2 strain (AID 2302;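 active = growth inhibition above 50% at the single 2 µM test dose, taken to imply half-maximal potency below 2 µM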;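 note: 0% = DMSO untreated growth and 100% = chloroquine plus artemisinin killed control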); details: P. falciparum Dd2 in RBCs, LDH growth readout, 72 h; at 2 µM; active compounds read high
[2] = HepG2 cytotoxicity, primary screen, cytotoxicity control for P. falciparum antimalarial project, cell-based, ATP luminescence (AID 2303;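 active = inhibition above 50%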;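 note: 0% = DMSO wells and 100% = digitonin-killed cells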); details: HepG2 viability, 24-48 h, at 10 µM, active compounds read high
[3] = target: L-lactate dehydrogenase (Plasmodium falciparum (isolate CDC / Honduras)) (UniProt Q27743); test: PfLDH activity inhibition – cell lysate, 3D7 strain, counter-screen for P. falciparum growth inhibition project (AID 2304);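 note: 0% = vehicle and 100% = reference inhibitor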; details: P. falciparum 3D7 crude extract, LDH APAD/NBT absorbance; at 2 µM; active compounds read high
[4] = inhibition of 3D7 malaria parasite growth – strain 3D7 (AID 2306);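 note: 0% = DMSO wells and 100% = chloroquine plus artemisinin control wells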; details: P. falciparum 3D7 erythrocytic growth, LDH absorbance, 72 h; at 2 µM; active compounds read high
[5] = target: Calcium-dependent protein kinase 1 (Plasmodium falciparum (isolate 3D7)) (UniProt P62344); test: PfCDPK1 kinase inhibitors, biochemical, TCAMS library (AID 1159585; cut-off not given, nearly all actives have IC50 up to about 0.98 µM;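 note: inhibitors leave more ATP so luminescence rises with inhibition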); details: recombinant PfCDPK1, Kinase-Glo ATP depletion luminescence
[6] = target: Plasmodium falciparum protein kinase 6 (PK6, PF3D7_1337100) (UniProt Q8IDW1); test: PfPK6 kinase inhibitors, biochemical, TCAMS library (AID 1159586); details: recombinant PfPK6, Kinase-Glo ATP depletion luminescence
[7] = target: Protein kinase 7 (PK7), Plasmodium falciparum 3D7 (PF3D7_0213400) (UniProt Q7YTF7); test: inhibition of Plasmodium PK7 catalytic activity – biochemical, TCAMS antimalarial set, Kinase-Glo luminescence (AID 1159587); details: recombinant PfPK7, Kinase-Glo ATP depletion luminescence
[8] = target: Calcium-dependent protein kinase 4 (Plasmodium falciparum (isolate 3D7)) (UniProt Q8IBS5); test: PfCDPK4 kinase inhibitors, biochemical, TCAMS library (AID 1159588; cut-off not given, nearly all actives have IC50 up to about 0.91 µM); details: recombinant PfCDPK4, Kinase-Glo ATP depletion luminescence
Sequence of Calcium-dependent protein kinase 4 (Plasmodium falciparum (isolate 3D7)) (Q8IBS5 whole entry, looked up): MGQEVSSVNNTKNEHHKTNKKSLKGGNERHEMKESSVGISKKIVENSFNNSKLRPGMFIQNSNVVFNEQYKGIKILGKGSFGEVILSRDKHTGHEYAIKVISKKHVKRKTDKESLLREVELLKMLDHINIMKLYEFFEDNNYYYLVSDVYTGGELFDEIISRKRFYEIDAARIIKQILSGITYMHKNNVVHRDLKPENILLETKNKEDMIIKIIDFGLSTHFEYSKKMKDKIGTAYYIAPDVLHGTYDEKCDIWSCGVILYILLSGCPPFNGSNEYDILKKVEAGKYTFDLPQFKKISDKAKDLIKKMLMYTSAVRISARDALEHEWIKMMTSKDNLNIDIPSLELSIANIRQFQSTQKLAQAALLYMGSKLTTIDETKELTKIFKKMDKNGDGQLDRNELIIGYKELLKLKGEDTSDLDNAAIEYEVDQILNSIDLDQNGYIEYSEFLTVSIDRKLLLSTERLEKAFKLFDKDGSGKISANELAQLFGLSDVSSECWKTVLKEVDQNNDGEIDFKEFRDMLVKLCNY

Sequence of Plasmodium falciparum protein kinase 6 (PK6, PF3D7_1337100) (Q8IDW1 1-305): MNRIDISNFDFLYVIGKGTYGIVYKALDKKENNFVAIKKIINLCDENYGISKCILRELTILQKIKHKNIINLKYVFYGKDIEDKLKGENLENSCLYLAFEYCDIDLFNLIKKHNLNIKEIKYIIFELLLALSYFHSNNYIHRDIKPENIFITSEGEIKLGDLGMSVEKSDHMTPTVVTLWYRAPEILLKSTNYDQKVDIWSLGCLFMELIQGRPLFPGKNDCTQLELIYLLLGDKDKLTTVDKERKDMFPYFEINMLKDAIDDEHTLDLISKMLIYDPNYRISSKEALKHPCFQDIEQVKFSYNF
Sequence of Calcium-dependent protein kinase 1 (Plasmodium falciparum (isolate 3D7)) (P62344 whole entry, looked up): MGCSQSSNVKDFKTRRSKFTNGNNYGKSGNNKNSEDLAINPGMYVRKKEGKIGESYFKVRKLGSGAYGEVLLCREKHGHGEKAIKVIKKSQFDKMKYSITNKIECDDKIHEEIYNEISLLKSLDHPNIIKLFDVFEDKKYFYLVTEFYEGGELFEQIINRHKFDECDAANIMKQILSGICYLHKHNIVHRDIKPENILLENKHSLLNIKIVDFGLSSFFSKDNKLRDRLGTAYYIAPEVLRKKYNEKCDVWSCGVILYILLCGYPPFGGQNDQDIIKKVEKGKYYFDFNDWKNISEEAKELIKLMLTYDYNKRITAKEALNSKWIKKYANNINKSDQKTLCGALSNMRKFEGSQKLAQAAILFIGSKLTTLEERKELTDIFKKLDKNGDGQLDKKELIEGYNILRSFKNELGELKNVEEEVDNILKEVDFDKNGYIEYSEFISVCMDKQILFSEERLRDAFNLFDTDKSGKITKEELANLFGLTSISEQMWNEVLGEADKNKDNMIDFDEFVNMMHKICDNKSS
Sequence of L-lactate dehydrogenase (Plasmodium falciparum (isolate CDC / Honduras)) (Q27743 whole entry, looked up): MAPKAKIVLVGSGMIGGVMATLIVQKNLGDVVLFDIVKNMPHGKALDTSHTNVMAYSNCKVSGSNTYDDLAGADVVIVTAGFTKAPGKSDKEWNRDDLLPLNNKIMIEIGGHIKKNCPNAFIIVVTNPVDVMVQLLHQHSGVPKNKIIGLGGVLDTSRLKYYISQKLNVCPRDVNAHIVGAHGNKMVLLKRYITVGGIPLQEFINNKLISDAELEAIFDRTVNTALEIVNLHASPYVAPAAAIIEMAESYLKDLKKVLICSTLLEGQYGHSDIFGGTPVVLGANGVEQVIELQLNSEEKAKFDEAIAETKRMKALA
Sequence of Protein kinase 7 (PK7), Plasmodium falciparum 3D7 (PF3D7_0213400) (Q7YTF7 1-343): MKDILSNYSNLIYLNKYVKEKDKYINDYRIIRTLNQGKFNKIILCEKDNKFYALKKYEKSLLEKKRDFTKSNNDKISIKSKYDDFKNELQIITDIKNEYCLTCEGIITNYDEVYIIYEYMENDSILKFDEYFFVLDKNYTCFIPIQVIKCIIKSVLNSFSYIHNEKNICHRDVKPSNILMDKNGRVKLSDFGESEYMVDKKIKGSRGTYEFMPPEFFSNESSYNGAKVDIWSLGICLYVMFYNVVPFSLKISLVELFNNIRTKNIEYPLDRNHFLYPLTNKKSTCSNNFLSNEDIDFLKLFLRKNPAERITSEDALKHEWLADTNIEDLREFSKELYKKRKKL

Structure (SMILES)	growth inhibition [1]	inhibition [2]	inhibition [3] [%]	growth inhibition [4]	outcome [5]	outcome [6]	outcome [7]	outcome [8]
N#Cc1ccc(CN2CCC(Oc3ccc(NC(=O)c4ccccc4)cc3Cl)CC2)cc1	65% (active)	21%	1	84% (active)	inactive	inactive	inactive	inactive
COc1ccc2ccccc2c1CCCCN1CCN(CC(c2ccc(F)cc2)N2CCC(N3CCCC3)CC2)CC1 (stereo not given)	73% (active)	74% (active)	7	99% (active)	inactive	inactive	inactive	inactive
O=C(/C=C/c1ccc(Cl)c(Cl)c1)NCCCCCN1CCCC(c2c[nH]c3ccccc23)C1 (stereo not given)	22%	25%	2	99% (active)	inactive	inactive	inactive	inactive
Cc1ccccc1NC(=S)NC1CCN(CCCCCNC(=O)/C=C/c2ccc(Cl)c(Cl)c2)CC1	7%	14%	2	99% (active)	inactive	inactive	inactive	inactive
Cn1nc(-c2cccc(CN[C@@H]3CCc4ccc(O)cc43)c2)c2cnc(NCCCN3CCCC3)nc21	-2%	9%	-3	101% (active)	inactive	inactive	inactive	inactive
N#CCOc1c(C2CCN(CCCCNC(=O)c3ccc(-c4ccc(C(F)(F)F)cc4)cc3)CC2)ccc2c1CCCC2	48%	59% (active)	4	97% (active)	inactive	inactive	inactive	inactive
Fc1ccc2nc(-c3ccc(-c4ccc(CNCC5CCCO5)cc4)s3)[nH]c2c1 (stereo not given)	99% (active)	30%	-2	100% (active)	inactive	inactive	inactive	inactive
COc1ccc(S(=O)(=O)NC2CCN(c3ccnc4cc(Cl)ccc34)C2)cc1 (stereo not given)	86% (active)	12%	-2	100% (active)	inactive	inactive	inactive	inactive
CNC(=O)c1[nH]c(-c2ccccc2)nc1NC(C)=O	-2%	-3%	-2	100% (active)	inactive	inactive	inactive	inactive
Cc1cc(F)ccc1Oc1nc(Nc2ccc(N3CCOCC3)c(F)c2)nc2c1S(=O)(=O)CCC2	98% (active)	10%	0	96% (active)	inactive	inactive	inactive	inactive
NC(N)=Nc1nc(-c2cccc(NC(=O)NCc3ccc(OC(F)(F)F)cc3)c2)cs1	26%	-3%	4	100% (active)	inactive	inactive	inactive	inactive
CCOC(=O)c1c(CN(CC)CC)n(-c2ccccc2)c2cc(Br)c(O)cc12	46%	14%	-5	93% (active)	inactive	inactive	inactive	inactive
COc1cc2c(cc1C(F)(F)F)N(C(=O)Nc1cc(Br)cc(-c3cccnc3)c1)CC2	34%	8%	-1	96% (active)	inactive	inactive	inactive	inactive
Cc1ccc(-c2cc(C(=O)Nc3ccc(S(=O)(=O)N4CCCCC4)cc3)[nH]n2)c(O)c1	92% (active)	6%	-5	97% (active)	inactive	inactive	inactive	inactive
Cc1cc(NC(=O)Nc2ccc3ncccc3c2)c2ccccc2n1	27%	6%	-3	93% (active)	inactive	inactive	inactive	inactive
COc1cc(Nc2ccnc3cc(-c4ccncc4)ccc23)cc(OC)c1OC	39%	9%	0	89% (active)	inactive	inactive	inactive	inactive
OC1CCCN(Cc2cccc(-c3ccc(-c4nc5ccccc5[nH]4)cc3)c2)C1 (stereo not given)	16%	25%	-2	85% (active)	inactive	inactive	inactive	inactive
CN1CCN(c2ccnc3ccc(NC(=O)c4ccc(Cl)c(Cl)c4)cc23)CC1	64% (active)	4%	2	100% (active)	inactive	inactive	inactive	inactive
N#Cc1ccc(C2CCN(CC[C@H](N)Cc3ccc(Cl)s3)CC2)cc1	30%	31%	6	92% (active)	inactive	inactive	inactive	inactive
O=C(Nc1ccc(Cl)cc1)c1ccc(CN2CCCN(Cc3ccsc3)CC2)cc1	1%	48%	4	88% (active)	inactive	inactive	inactive	inactive

Structure (SMILES)	growth inhibition [1]	inhibition [2]	inhibition [3] [%]	growth inhibition [4]	outcome [5]	outcome [6]	outcome [7]	outcome [8]
Cc1cc(NC2CCCC2)nc(Nc2ccc(F)cc2)n1	74% (active)	22%	-3	100% (active)	inactive	inactive	inactive	inactive
O=C(Nc1ccc2oc(-c3ccc(Br)cc3)nc2c1)c1ccc([N+](=O)[O-])o1	21%	9%	2	92% (active)	inactive	inactive	inactive	inactive
CCc1cn2c3c(cc(C(=O)N[C@@H](Cc4ccccc4)[C@H](O)CNC4CCCC4)cc13)N(C)S(=O)(=O)CC2	99% (active)	6%	-8	100% (active)	inactive	inactive	inactive	inactive
CC(C)NCC(=O)Nc1cccc(C(=O)Nc2cccc(C(F)(F)F)c2)c1	89% (active)	6%	4	97% (active)	inactive	inactive	inactive	inactive
CCn1c(CN2CCN(Cc3ccccc3)CC2)nc2cc(NC(=O)c3cccs3)ccc21	95% (active)	0%	2	97% (active)	inactive	inactive	inactive	inactive
CS(=O)(=O)c1ccc(-c2cnc(N)c(-c3cccc(O)c3)c2)cc1	97% (active)	48%	-3	98% (active)	inactive	inactive	inactive	inactive
Clc1ccc(CNc2nc(NCCc3cnc[nH]3)nc(NC3CCCCC3)n2)cc1	1%	-5%	-3	100% (active)	inactive	inactive	inactive	inactive
CC(C)(C)c1nn(-c2ccc(Cl)cc2)c2[nH]c(=O)c(CNCc3ccc4c(c3)OCO4)cc12	98% (active)	15%	7	100% (active)	inactive	inactive	inactive	inactive
Cc1ccccc1C1CCN(C2CCC(NC(=O)/C=C/c3ccc4c(c3)OC(F)(F)O4)CC2)CC1 (stereo not given)	39%	75% (active)	2	100% (active)	inactive	inactive	inactive	inactive
c1cc(CN2CCC(CCN3CCCCC3)CC2)cc(-c2cccc(-c3nc4ccccc4[nH]3)c2)c1	101% (active)	95% (active)	-3	100% (active)	inactive	inactive	inactive	inactive
O=C(CCc1cccc(O)c1)NCC(NCCCNc1cc(=O)c2ccccc2[nH]1)c1cc(Br)cc(Br)c1 (stereo not given)	37%	-6%	-4	86% (active)	inactive	inactive	inactive	inactive
CN1CCN(S(=O)(=O)c2ccc3nccc(Nc4ccc(Oc5ccccc5)cc4)c3c2)CC1	91% (active)	-9%	-3	98% (active)	inactive	inactive	inactive	inactive
COc1ccc2nc3cc(Cl)ccc3c(Nc3ccc(O)c(CN4CC5CCC(CC5)C4)c3)c2c1	100% (active)	17%	3	102% (active)	inactive	inactive	inactive	inactive
COc1cc(CNC[C@@H](O)[C@H](Cc2ccccc2)NC(=O)c2cc(OC(C)C)cc(N3CCCCS3(=O)=O)c2)cc(OC)c1	94% (active)	7%	4	100% (active)	inactive	inactive	inactive	inactive
CCOC(=O)CCc1cc(F)c(F)c(OC[C@H](O)CNC(C)(C)C(O)c2ccc3ccccc3c2)c1 (stereo not given in full)	92% (active)	12%	-4	99% (active)	inactive	inactive	inactive	inactive
Cn1c(O)c(N=NC(=S)N2CCOCC2)c2ccccc21	54% (active)	57% (active)	6	95% (active)	inactive	inactive	inactive	inactive
O=C(/C=C/c1cccs1)NCC(NCCCNc1cc(=O)c2ccccc2[nH]1)c1cc(Br)cc(Br)c1 (stereo not given)	58% (active)	0%	0	100% (active)	inactive	inactive	inactive	inactive
Cc1cc(N(C)C)nc(Nc2ccc(NC(=O)C3CCCCC3)cc2)n1	68% (active)	3%	-1	101% (active)	inactive	inactive	inactive	inactive
Cc1ccc(C(=O)Cn2nc(-c3ccc(C)c(S(=O)(=O)N4CCCCC4)c3)ccc2=O)cc1	76% (active)	6%	-5	99% (active)	inactive	inactive	inactive	inactive
CC1N=C(N)N=C(N)N1OCc1ccccc1 (stereo not given)	72% (active)	62% (active)	7	94% (active)	inactive	inactive	inactive	inactive
